Screens as filed in PubChem BioAssay.
This is a sample that favours compounds with a hit; in the whole collection about 1.8% have one here.
MazF activator: activators of E. coli MazEF toxin-antitoxin RNase, primary screen, biochemical, fluorescence, uHTS; Endoribonuclease toxin MazF (Escherichia coli (strain K12)), P0AE70; 0.32% of 350,000 active; AID 504720, 2011; FAM/BHQ RNA-DNA oligo cleavage fluorescence, 5 h; activation, % at 20 µM; in the data active means activation above about 50%
Target sequence (P0AE70 whole entry, looked up): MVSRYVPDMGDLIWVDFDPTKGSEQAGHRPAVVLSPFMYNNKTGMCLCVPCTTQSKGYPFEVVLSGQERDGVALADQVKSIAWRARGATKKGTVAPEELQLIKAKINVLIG
PriA SSB inh: inhibitors of Klebsiella pneumoniae PriA binding to SSB C-terminal tail, primary screen, biochemical, AlphaScreen; AlphaScreen SSBct-PriA binding, biotinylated peptide; PriA–SSB C-terminal tail interaction (Klebsiella pneumoniae); 0.6% of 430,000 active; inhibition, % at 33 µM; AID 1272365, 2023; in the data active means inhibition mostly above about 37%, no sharp cut-off; inactive means mostly below about 20%;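 further: plate controls were negative control peptide for no effect and reference peptide for full effect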
PfHsp40 yeast: rescue of yeast from PfHsp40 toxicity, primary screen, S. cerevisiae, ATP luminescence; AID 504582, 2011; 0.68% of 340,000 active; growth rescue, % at 12.5 µM; S. cerevisiae expressing PfHsp40, growth rescue; in the data active means growth rescue above about 28%, passing the limit was not always enough;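 further: yeast W303a lacking pdr1 and pdr3 grown in galactose medium; growth measured after three days at 30 °C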
PrPC TRFRET: inhibitors of human cell surface prion protein PrPC, primary screen, cell-based, TR-FRET. TR-FRET read-out. inhibition, % at 13.8 µM. 0.43% of 370,000 active; in the data active means inhibition above about 24%; further: 0% = median of the test wells and 100% = reference compound wells
PrP 5UTR inh: inhibition of PrP 5' UTR reporter expression; AID 488862, 2010; inhibition, % (concentration not given with the values); 0.35% of 340,000 active; cell-based PrP 5' UTR mRNA reporter, plate reader; in the data active means inhibition above about 52%; further: 0 = median of the neutral control wells
* marks the source's active call; other numbers are inactive results; / = no result shown; + = active, no number; ! = repeats disagree.

SMILES	MazF activator	PriA SSB inh	PfHsp40 yeast	PrPC TRFRET	PrP 5UTR inh
O=C(NCCc1ccc(Cl)cc1)[C@H]1CCCN(c2cc(-n3cncn3)ncn2)C1	/	-1	/	/	/
CCOc1cc(N2CCOCC2)c(OCC)cc1NC(=O)C(C)Oc1ccccc1 (centres undefined)	12	20	-1	9	-11
CCOC(=O)c1nc(S(C)(=O)=O)ncc1Cl	3	-3	0	-4	-4
O=c1oc(/C=C/c2ccccc2)nc2sc3c(c12)CCC3	324*	-5	10	-2	-64
COc1ccccc1NC(=S)NCCc1c[nH]c2ccccc12	2	45*	1	-3	-2
COc1ccc(N=c2oc3c(OC)cccc3cc2C(=O)NCc2ccco2)cc1OC	344*	9	-1	/	-14
CN(C)CCCNc1cc(C(C)(C)C)nc2c(-c3ccc(Cl)cc3)cnn12	-23	-27	44*	0	-5
CCCOc1ccc(-c2nc(C#N)c(N3CCC(C(N)=O)CC3)o2)cc1	-4	-4	1	-1	-14
NC(=O)CSc1nnc(-c2cc(-c3cccs3)nc3ccccc23)o1	59*	-20	-1	1	-20
CCc1ccc(C2=NN(S(C)(=O)=O)C(c3cccs3)C2)cc1 (centres undefined)	283*	-16	-2	4	-45
CCc1cccc2sc(N(CCN(C)C)C(=O)c3cccc(SC)c3)nc12	/	42*	/	/	/
Cc1ccc(CCNC(=O)c2coc3nc4ccccc4nc23)cc1	90*	0	0	-6	-20
CC(=O)Nc1ccc(NC(=O)C(C)OC(=O)CCC2CCCCC2)cc1 (centres undefined)	-2	-5	1	-4	-11
Cc1ccc(N2CC(C(=O)NCCCn3ccnc3)CC2=O)cc1 (centres undefined)	-8	-6	0	8	-20
Cc1cccc(C2CC(c3ccccc3)Nc3nc(N)nn32)c1 (centres undefined)	13	4	48*	4	-23
O=C(Nc1ccc(Nc2ccc(-n3cccn3)nn2)cc1)c1cc2ccccc2oc1=O	/	56*	/	/	/
Cc1cc(C)c(S(=O)(=O)N2CCC(C(=O)NCc3ccncc3)CC2)c(C)c1	5	-2	0	-2	-13
COc1ccccc1NC(=O)CSc1nnc(-c2ccc(C)cc2)n1Cc1ccco1	/	47	/	/	/
O=C(CSc1nnc(-c2ccco2)o1)NCCc1ccccc1	1	-6	0	2	-8
O=C1c2ccccc2C(Nc2ccc(S(=O)(=O)N3CCOCC3)cc2)N1c1ccccn1 (centres undefined)	2	-5	-1	6	-13
Cc1ccc2sc(N(CCCN(C)C)C(=O)c3ccc(S(=O)(=O)N(C)C4CCCCC4)cc3)nc2c1C	6	40*!	0	-12	-4
CSCCC(NC(=O)COc1ccccc1)C(=O)N(C)Cc1ccc(F)cc1 (centres undefined)	0	-7	-2	5	-38
Cc1cccc(/C=N/n2c(COc3ccccc3)n[nH]c2=S)c1	3	/	-1	-6	-25
O=c1[nH]c2cc3c(cc2cc1CN(Cc1ccccc1)Cc1nnnn1Cc1ccco1)OCCO3	49	7	0	-6	-5
Cc1ccc(Cl)cc1S(=O)(=O)NCCc1ccc2c(c1)CCCN2C	/	59*	/	/	/
SMILES	MazF activator	PriA SSB inh	PfHsp40 yeast	PrPC TRFRET	PrP 5UTR inh
C=CCn1c(SCC(=O)NCCc2ccccc2)nc2c([nH]c3ccccc32)c1=O	-24	-6	-1	-2	-20
CCOc1ccc(N)c(SSc2cc(OCC)ccc2N)c1	1	-5	0	2	-8
O=C(c1ccc(Cl)c(Cl)c1)N1CCC(=O)N(C(COCc2ccc(Cl)cc2)Cc2ccccc2)CC1 (centres undefined)	-3	-48	30*	5	-1
CCOc1ccccc1C(=O)NCC[C@H](O)c1ccccc1	/	43*	/	/	/
CCCCCCCCCCSCc1ccc(O)c2ncccc12	/	57	/	/	/
N#CC12c3ccccc3C(=O)N1Cc1cnnn1-c1ccccc12 (centres undefined)	/	/	/	-1	/
O=C(NC(=S)NNC(=O)c1ccc(Cl)cc1Cl)c1cccnc1	-1	-2	0	-1	4
Cc1ccsc1C(=O)N1CCCC(CCC(=O)NCc2ccccc2F)C1 (centres undefined)	6	-2	37*	6	-25
O=C(NN=Cc1ccc(O)cc1O)c1ccccc1NS(=O)(=O)c1cccs1	6	-3	70*	13	-4
Cc1cccc(C(=O)NC(=S)NNC(=O)c2ccccc2Cl)c1	9	-13	64*	8	-11
CN1CCc2nc(N)c(C#N)c(-c3ccco3)c2C1	/	-8	/	/	/
COc1ccc(Nc2cccccc2=O)cc1	2	-13	0	-22	-24
Cc1ccc(OCc2nc(C#N)c(N3CCN(c4ccccc4)CC3)o2)cc1	/	74*	/	/	/
CCCN1CCCc2cc(CCNC(=O)C(=O)Nc3ccc(OC)c(OC)c3)ccc21	/	44	/	/	/
COc1ccc(NC(=O)CSc2nccn2-c2ccccc2)c(OC)c1	9	28	1	5	-14
COc1ccc(CC(=O)NCc2n[nH]c(=S)n2-c2ccc(Br)cc2)cc1	-4	3	0	3	-25
CC(C)C[C@H]1N=C(c2ccccc2)c2ccccc2N(CC(=O)NC(C)(C)C)C1=O	/	/	/	-1	/
CCCC1CC(C)(c2csc(Nc3ccc(OCC)cc3)n2)OC1=O (centres undefined)	7	-6	50*	9	-13
O=C(NC1CC1)C1=C[C@H](c2ccc(C(F)(F)F)cc2)C[C@H](OCc2ccc(CO)cc2)O1	199*	-2	-1	3	2
C=CS(=O)(=O)N(Cc1ccc(F)cc1)C(=C)C(=O)OC	/	/	/	53*	/
COc1ccc(Cl)cc1C(=O)NCC(c1cccs1)N1CCc2ccccc21 (centres undefined)	/	-26	/	/	/
Cc1cc(N2CCN(S(=O)(=O)c3ccccc3)CC2)nc2c(C)cccc12	-3	-2	1	-7	9
Cc1cccc2c3nc4ccccc4nc3n(C)c12	165*	-37	0	5	-16
CC(C)N1CCN(Cc2cccc3c2OCO3)CC1CCO (centres undefined)	6	9	-2	-1	-19
O=c1[nH]c(CN2CCN(c3ccccc3O)CC2)nc2scc(-c3ccccc3Cl)c12	-52	13	29*	7	-4
O=c1[nH]nc(SCc2nc(-c3ccccc3Cl)no2)n2nc(-c3cccs3)cc12	/	-12	/	/	/
